For part of these data: Potency and affinity values are given separately.

Common to all, as to design: scale not given: direction of the effect not stated beside the values
The target in test [1] is Protein translocase subunit SecA (Escherichia coli (strain K12)) (UniProt P10408). Nature of the test: Assay to Identify E. coli SecA ATPase Inhibitors. The class given is functional. The note with it: 30 µM.
The target of test [2] is T1, Ubiquitin-activating enzyme e1, putative (Leishmania donovani (strain BPK282A1)) (UniProt E9BSI1).
T1 sequence (whole entry): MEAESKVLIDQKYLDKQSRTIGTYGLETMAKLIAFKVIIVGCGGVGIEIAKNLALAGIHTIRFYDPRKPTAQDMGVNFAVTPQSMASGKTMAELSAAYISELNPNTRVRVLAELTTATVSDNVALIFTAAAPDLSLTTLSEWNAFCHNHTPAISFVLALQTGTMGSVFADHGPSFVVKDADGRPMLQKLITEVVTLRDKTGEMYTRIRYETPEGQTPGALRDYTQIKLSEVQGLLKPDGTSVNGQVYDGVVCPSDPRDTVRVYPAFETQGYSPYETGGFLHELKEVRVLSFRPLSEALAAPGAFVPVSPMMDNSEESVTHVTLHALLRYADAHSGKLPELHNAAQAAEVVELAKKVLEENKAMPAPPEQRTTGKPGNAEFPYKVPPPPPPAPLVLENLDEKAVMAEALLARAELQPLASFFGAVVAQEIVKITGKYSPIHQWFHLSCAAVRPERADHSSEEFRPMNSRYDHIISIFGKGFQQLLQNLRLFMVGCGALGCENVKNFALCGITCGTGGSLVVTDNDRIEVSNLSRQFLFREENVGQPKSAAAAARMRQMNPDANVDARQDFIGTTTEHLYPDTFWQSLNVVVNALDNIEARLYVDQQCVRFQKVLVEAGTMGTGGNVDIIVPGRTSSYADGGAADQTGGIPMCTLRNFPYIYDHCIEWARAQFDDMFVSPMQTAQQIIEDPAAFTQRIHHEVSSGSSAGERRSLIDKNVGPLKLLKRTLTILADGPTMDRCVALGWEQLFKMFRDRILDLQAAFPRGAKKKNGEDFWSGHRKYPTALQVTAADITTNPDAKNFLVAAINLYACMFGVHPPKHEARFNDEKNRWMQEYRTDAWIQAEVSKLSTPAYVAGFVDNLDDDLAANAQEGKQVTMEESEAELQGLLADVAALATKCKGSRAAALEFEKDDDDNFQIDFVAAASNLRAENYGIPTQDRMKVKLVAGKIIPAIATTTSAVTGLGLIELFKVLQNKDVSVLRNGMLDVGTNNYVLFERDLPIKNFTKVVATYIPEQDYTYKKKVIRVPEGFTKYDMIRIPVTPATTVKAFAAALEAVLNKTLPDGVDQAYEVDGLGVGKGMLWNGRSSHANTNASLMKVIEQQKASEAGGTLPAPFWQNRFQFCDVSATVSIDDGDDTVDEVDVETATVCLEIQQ
Nature of the test: Leishmania donovani Ubiquitin Activating Enzyme (LdE1). The class given is functional. The note with it: 30 µM.

The target of test [3] is Sialic acid-binding Ig-like lectin 9 (Homo sapiens) (UniProt Q9Y336). Nature of the test: Hs-Siglec9 ALPHAscreen SOP 20170721. The note with it: 10 µM. For orientation: In Alpha technology, singlet oxygen from a donor bead excites a nearby acceptor bead.
Chain of Sialic acid-binding Ig-like lectin 9 (Homo sapiens) (Q9Y336 whole entry): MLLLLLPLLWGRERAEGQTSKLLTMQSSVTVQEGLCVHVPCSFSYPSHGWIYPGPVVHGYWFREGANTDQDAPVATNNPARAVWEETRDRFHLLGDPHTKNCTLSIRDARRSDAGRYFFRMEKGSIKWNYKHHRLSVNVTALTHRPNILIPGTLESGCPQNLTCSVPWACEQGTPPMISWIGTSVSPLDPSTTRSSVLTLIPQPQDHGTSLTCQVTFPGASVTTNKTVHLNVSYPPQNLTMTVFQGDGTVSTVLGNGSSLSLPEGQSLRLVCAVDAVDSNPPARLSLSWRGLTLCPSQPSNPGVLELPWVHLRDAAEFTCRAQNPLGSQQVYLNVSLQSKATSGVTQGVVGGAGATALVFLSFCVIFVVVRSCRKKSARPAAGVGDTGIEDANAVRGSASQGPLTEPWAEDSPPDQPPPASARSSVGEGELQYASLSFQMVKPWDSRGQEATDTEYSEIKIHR
A further test has as its system Trypanosoma cruzi. As to the kind of experiment: Trypanosoma cruzi phosphomannomutase and mannose-1-phosphate guanylyltransferase assay. Format: functional. Conditions: 10 µM.
Test [4] deals with T2, Arginase-2, mitochondrial (Homo sapiens) (UniProt P78540).
T2 sequence (whole entry): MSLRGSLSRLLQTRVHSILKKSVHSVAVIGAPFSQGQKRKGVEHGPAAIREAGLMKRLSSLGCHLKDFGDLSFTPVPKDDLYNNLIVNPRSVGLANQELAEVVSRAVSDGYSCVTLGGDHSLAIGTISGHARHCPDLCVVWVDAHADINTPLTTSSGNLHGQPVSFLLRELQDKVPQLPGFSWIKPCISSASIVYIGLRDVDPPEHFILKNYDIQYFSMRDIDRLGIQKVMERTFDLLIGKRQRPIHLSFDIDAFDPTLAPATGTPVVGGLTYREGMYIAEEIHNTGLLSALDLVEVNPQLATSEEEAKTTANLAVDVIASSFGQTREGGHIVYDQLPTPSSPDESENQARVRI
As to the kind of experiment: in vitro enzyme assay to detect the production of urea directly proportional to the activity of Arginase II. Note: in the data most compounds retested in dose-response had high values. The note with it: 33.3 µM. The class given is functional.

Test [5] concerns the target T3, Proteasome subunit beta (Trypanosoma cruzi) (UniProt O96673).
T3 sequence (whole entry): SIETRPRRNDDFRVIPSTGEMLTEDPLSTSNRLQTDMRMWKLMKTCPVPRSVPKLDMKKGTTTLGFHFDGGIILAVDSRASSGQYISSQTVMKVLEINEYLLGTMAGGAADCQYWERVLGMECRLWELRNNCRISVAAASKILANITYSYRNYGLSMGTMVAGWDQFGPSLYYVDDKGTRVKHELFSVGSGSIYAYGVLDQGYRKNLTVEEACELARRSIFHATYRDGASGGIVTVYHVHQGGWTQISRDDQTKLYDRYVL
As to the kind of experiment: Trypanosoma cruzi proteasome chymotrypsin-like activity (TcProtChymo) assay. Note: in the data most compounds retested in dose-response had high values. The class given is functional. Conditions: 9.37 µM.

Another test is filed under the species Homo sapiens. Nature of the test: To identify inhibition of the IFN signalling (Jak-Stat) pathway via expression of an eGFP reporter gene under the control of an IFN-stimulated response element (ISRE) containing MxA promoter. Format: functional. The note with it: 30 µM.
Test [6] has as its target T4, Tyrosyl-tRNA synthetase, putative (Trypanosoma cruzi (strain CL Brener)) (UniProt Q4DSP6).
T4 sequence (whole entry): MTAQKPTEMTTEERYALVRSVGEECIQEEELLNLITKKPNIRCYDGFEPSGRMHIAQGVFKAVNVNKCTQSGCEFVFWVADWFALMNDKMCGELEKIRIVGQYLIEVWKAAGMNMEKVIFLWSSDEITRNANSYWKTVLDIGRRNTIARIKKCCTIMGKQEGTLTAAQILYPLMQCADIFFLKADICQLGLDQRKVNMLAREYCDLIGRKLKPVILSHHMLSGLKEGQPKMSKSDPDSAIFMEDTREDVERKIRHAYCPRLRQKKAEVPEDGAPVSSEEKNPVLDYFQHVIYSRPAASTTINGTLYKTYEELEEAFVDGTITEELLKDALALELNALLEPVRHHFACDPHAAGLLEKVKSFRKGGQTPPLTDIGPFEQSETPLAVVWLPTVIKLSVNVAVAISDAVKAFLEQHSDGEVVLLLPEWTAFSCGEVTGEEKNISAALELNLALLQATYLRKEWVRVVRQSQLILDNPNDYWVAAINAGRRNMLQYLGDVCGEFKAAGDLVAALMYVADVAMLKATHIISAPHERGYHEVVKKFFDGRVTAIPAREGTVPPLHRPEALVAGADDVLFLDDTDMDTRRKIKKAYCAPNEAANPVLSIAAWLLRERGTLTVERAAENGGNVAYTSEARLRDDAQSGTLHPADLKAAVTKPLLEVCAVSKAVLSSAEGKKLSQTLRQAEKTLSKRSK
Nature of the test: Trypanosoma cruzi tyrosyl tRNA synthetase (TcYRS) _High Tyrosine SOP. Note: in the data most compounds retested in dose-response had high values. Format: functional. The note with it: 30 µM.

The target of test [7] is T4, Tyrosyl-tRNA synthetase, putative (Trypanosoma cruzi (strain CL Brener)). Nature of the test: Trypanosoma cruzi tyrosyl tRNA synthetase (TcYRS) SOP. Format: functional. Conditions: 30 µM.
The target in test [8] is Chromo domain-containing protein 1 (Saccharomyces cerevisiae (strain ATCC 204508 / S288c) (Baker's yeast)) (UniProt P32657). Nature of the test: ScCHD-1 Enzyme Inhibition Assay. Note: in the data most compounds retested in dose-response had high values. The class given is functional. The note with it: 30 µM.
Chain of Chromo domain-containing protein 1 (Saccharomyces cerevisiae (strain ATCC 204508 / S288c) (Baker's yeast)) (P32657 whole entry, the tested form may be a part): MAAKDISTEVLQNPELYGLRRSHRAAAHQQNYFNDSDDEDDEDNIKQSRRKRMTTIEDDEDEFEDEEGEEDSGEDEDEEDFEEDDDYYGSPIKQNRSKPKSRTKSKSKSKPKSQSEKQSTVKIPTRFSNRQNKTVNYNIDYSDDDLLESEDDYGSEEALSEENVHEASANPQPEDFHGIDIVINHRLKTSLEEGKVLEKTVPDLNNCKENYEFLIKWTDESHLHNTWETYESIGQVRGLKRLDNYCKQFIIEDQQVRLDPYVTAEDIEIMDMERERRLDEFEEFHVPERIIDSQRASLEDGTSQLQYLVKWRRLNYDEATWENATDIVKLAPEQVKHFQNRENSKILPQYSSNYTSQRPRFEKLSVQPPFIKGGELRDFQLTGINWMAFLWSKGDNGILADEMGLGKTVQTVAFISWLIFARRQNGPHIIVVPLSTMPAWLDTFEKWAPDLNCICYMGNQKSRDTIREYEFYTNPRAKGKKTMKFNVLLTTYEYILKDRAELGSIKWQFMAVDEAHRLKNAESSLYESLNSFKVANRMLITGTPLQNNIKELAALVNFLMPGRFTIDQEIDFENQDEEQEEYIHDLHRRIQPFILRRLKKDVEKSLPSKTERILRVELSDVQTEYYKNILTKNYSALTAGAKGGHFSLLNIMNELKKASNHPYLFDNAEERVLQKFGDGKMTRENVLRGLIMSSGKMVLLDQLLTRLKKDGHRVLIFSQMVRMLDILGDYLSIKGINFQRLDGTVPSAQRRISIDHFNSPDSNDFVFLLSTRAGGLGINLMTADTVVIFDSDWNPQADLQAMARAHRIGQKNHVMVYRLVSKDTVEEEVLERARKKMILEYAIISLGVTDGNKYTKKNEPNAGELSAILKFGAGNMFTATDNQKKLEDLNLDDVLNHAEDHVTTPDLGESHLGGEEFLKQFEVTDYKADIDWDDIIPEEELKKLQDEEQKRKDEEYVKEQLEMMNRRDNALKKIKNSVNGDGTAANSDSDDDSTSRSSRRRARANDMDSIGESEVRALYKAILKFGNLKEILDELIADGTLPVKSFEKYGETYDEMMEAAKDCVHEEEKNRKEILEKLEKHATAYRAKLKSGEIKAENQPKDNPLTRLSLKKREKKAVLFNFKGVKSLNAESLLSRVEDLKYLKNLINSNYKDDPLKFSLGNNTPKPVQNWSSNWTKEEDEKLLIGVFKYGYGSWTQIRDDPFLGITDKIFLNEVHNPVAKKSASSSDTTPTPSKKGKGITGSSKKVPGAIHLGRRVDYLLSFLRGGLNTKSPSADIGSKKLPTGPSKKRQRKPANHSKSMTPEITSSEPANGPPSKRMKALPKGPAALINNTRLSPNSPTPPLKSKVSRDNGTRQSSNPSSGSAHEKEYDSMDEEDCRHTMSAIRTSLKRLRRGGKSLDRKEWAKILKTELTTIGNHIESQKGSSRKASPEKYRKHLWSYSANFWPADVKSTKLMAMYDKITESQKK

Chain of Protein translocase subunit SecA (Escherichia coli (strain K12)) (P10408 whole entry): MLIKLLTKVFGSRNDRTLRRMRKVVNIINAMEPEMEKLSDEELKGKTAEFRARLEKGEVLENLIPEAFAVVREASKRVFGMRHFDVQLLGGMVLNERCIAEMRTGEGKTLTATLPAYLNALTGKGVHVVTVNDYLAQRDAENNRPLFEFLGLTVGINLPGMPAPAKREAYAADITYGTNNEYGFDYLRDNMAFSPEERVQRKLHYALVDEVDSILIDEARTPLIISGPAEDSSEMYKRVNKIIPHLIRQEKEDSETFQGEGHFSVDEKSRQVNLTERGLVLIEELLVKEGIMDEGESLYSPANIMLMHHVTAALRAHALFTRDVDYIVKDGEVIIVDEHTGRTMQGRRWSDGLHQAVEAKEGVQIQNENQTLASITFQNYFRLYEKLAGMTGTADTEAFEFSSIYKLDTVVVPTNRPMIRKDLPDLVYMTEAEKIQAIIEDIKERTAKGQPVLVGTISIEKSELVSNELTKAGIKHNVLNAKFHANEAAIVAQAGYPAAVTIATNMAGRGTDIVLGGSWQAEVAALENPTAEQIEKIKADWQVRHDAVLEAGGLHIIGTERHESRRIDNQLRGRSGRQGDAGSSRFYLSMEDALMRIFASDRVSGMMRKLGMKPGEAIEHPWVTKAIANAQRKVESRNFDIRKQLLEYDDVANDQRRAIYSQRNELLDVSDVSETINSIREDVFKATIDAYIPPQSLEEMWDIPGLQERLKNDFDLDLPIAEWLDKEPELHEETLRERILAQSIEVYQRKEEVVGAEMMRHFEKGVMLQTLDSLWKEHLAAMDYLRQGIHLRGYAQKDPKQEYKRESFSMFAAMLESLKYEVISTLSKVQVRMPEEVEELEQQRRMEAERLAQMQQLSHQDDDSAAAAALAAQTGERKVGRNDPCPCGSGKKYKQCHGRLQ

Consider `CCN(C)c1ncnc2c1CCN(Cc1ccoc1)CC2`, for which the Percent Effect was -6.65% in test [1]; 19.5% in test [2]; -3.79% in test [3]; 8.86% in the test on Trypanosoma cruzi; -7.69% in [4]; 18.8% in test [5]. The Percent Effect in the test filed under Homo sapiens is -6.57%; in [6] it was 3.68%; in test [7] it was 15.4%; in test [8], -1.25%.

As to `COCCCNc1nccc(-c2c[nH][nH]c2=O)n1`, the Percent Effect in test [1] is -1.57%; in test [2] it was 8%; in [3], -3.19%; with Trypanosoma cruzi it was -6.63%; in [4], -3.55%; in test [5], 19.9%. In addition, the Percent Effect in the test listed under Homo sapiens is 12.9%; in [6], -1.58%; in [7], 0%; in test [8] it was -11.7%.

With `Cn1cc(C(=O)N2CCCC(n3cccn3)C2)c2ccccc21` (stereo not given), the Percent Effect is -1.25% in test [1]; 8% in [2]; -2.42% in [3]; -5.62% in the test with Trypanosoma cruzi; 7.09% in test [4]; 3.65% in test [5]. Moreover, the Percent Effect in the test listed under Homo sapiens was 9.06%; in [6], 2.63%; in test [7] it was 5.13%; in test [8] it was -11.9%.

As to `CCC1c2ccsc2CCN1C(=O)NCc1ccccn1` (stereo not given), the Percent Effect in [1] is -3.49%; in test [2] it was 20.5%; in test [3], -10.3%; with Trypanosoma cruzi, 4.6%; in test [4] it was 4.1%; in test [5], 10.2%. Further, the Percent Effect in the test listed under Homo sapiens was 10.8%; in test [6] it was 5.26%; in test [7], 22.9%; in test [8], -7.76%.

Consider `Cc1cnc(CN(C)C2CCN(CCc3cnn(C)c3)C2)o1` (stereo not given), for which the Percent Effect in test [1] is -3.84%; in [2], 0%; in test [3], 0.368%; with Trypanosoma cruzi, -1%; in test [4], 2.66%; in test [5], 3.65%. Further, the Percent Effect was 2.79% in the test listed under Homo sapiens, 4.74% in test [6], 5.13% in test [7] and -8.2% in test [8].

`CC(C)n1[nH]c(=O)c2c1NC(=O)CC2c1cccnc1` (stereo not given): the Percent Effect in [1] came out at 0.982%; in test [2] it was 13.5%; in test [3], 1.14%; in the test on Trypanosoma cruzi, 0.873%; in test [4] it was 1.75%; in [5] it was 18.7%. In addition, the Percent Effect in the test filed under Homo sapiens was 23.6%; in test [6], 3.72%; in test [7], 19.5%; in test [8], -3.39%.

In the case of `c1csc(-c2nc(CNC3CCc4ncnn4C3)cs2)c1` (stereo not given), the Percent Effect in test [1] is -3.1%; in test [2], 10.3%; in test [3], 2.55%; in the test with Trypanosoma cruzi, 0.469%; in test [4] it was 2.05%; in test [5], 7.93%. Besides, the Percent Effect worked out at 0.908% in the test listed under Homo sapiens, 6.22% in test [6], 18.1% in [7] and 1.57% in test [8].

For `CC(C)NC(=O)Nc1ccc(CNCc2cccc(C#N)c2)cc1`, the Percent Effect in test [1] was 2.25%; in test [2], 20.8%; in test [3] it was 4.68%; with Trypanosoma cruzi, 0.933%; in test [4], -0.615%; in test [5] it was 6.84%. The Percent Effect in the test filed under Homo sapiens was 0.521%; in test [6], 9.8%; in test [7], 28.2%; in [8], -12.8%.

As for `CC(C)NC(=O)N1C[C@H]2C[C@H](C(=O)NCc3ccccc3)[C@@H](C1)O2`, the Percent Effect is -5.17% in test [1]; -103% in [2]; -0.747% in [3]; -5.16% in the test with Trypanosoma cruzi; -5.67% in [4]; 8.74% in [5]. In addition, the Percent Effect in the test listed under Homo sapiens came out at 8.32%; in [6], 3.68%; in test [7], 7.69%; in [8], 3.3%.

As to `CCN(Cc1cccc2c1OCO2)C(=O)Nc1ccncc1`, the Percent Effect in [1] was -0.455%; in test [2], -2.6%; in [3], 12.1%; with Trypanosoma cruzi it was -2.8%; in [4], -2.25%; in test [5] it was 2.81%. Further, the Percent Effect in the test listed under Homo sapiens came out at 34.4%; in test [6], 0.98%; in [7], 0%; in [8] it was 5.59%.

Take `CN1CC(=O)N(c2cnn(C)c2)CC12CCN(C(=O)c1ccsc1)C2` (stereo not given): the Percent Effect in [1] is -5.41%; in test [2], 1.3%; in test [3], 3.75%; in the test with Trypanosoma cruzi, -6.13%; in test [4] it was 2.43%; in [5], 6.27%. The Percent Effect in the test filed under Homo sapiens was -0.162%; in test [6], 2.63%; in [7], 2.56%; in test [8], -2.51%.

As to `O=C(NCC1CC1)[C@H]1C[C@H]2OCC[C@H]2N(Cc2ccsc2)C1`, the Percent Effect in [1] is -6.05%; in [2], -3.9%; in test [3], -0.139%; with Trypanosoma cruzi, -1.85%; in [4] it was -6.07%; in test [5] it was 2.38%. In addition, the Percent Effect in the test listed under Homo sapiens is -7.12%; in test [6], -2.63%; in test [7], 0%; in [8], -0.205%.
